Entries with a potency or affinity are not part of this list. The source made the active and inactive calls. How the calls were made is not given here.
Experiment: CCR5-tropic HIV-1 fusion blockers – cell-based, CCR5-tropic Env, dose response (AID 2279)
Conditions: CCR5-tropic HIV-1 Env, reporter read-out; series mostly up to 50 µM

outcome, inactive:
CCOc1cc(/C=N/N=C2/NC(=O)C(CC(=O)O)S2)ccc1OCc1ccc(Cl)cc1 (centres undefined)
Cc1cccc(OCC(=O)Nc2ccc(C(=O)Nc3ccccc3C(=O)O)cc2)c1C
O=C(NN1C(=O)/C(=C\c2ccc(O)c([N+](=O)[O-])c2)SC1=S)c1ccccc1Cl
O=C1NN(c2ccc(Cl)c(Cl)c2)C(=O)/C1=C/c1cccc(OC(=O)c2cccs2)c1
CCc1nnc(NS(=O)(=O)c2ccc(NC(=S)NC(=O)/C=C/c3cccs3)cc2)s1
O=C(O)COc1ccccc1/C=N/Nc1ccc(S(=O)(=O)Nc2ccc(Cl)cc2)cc1[N+](=O)[O-]
O=C(O)CN1C(=O)/C(=C\c2ccccc2OCc2ccc(Cl)cc2Cl)SC1=S
CCOc1cc(/C=N/N=C2/NC(=O)C(CC(=O)O)S2)ccc1OCc1ccc(Cl)cc1Cl (centres undefined)
COc1cc(/C=C2\C(=N)N3N=C(S(C)(=O)=O)SC3=NC2=O)cc(OC)c1OCCOc1ccccc1C
O=C1NC(=O)/C(=C/c2ccc(-c3cc(C(=O)O)ccc3Cl)o2)S1
O=C1NN(c2ccc(Cl)cc2)C(=O)/C1=C\c1ccc(-c2cccc(C(=O)O)c2)o1
O=C(Nc1cccc(C(F)(F)F)c1)c1cccc(NS(=O)(=O)c2ccc(O)c(C(=O)O)c2)c1
COc1cc(NS(=O)(=O)c2ccc(Nc3nc(-c4ccccc4)cs3)cc2)nc(OC)n1
COc1ccc(N=C2S/C(=C\c3ccc(OCC(=O)O)cc3)C(=O)N2CCc2c[nH]c3ccccc23)cc1
O=C(O)c1cc(-c2ccc(/C=N/Nc3ccc(Cl)cc3)o2)ccc1Cl
COc1ccc(-c2cc(-c3ccc(Cl)cc3)c(C#N)c(SCC(=O)O)n2)cc1
COc1ccc(/C=N/NC(=O)c2[nH]c3ccc(Br)cc3c2-c2ccccc2)c(C(=O)O)c1OC
Cc1ccc(F)c(NC(=O)/C(C#N)=C(\O)c2ccc(C(C)(C)C)cc2)c1
C=CCOc1ccc(C(c2c(C(=O)O)[nH]c3ccccc23)c2c(C(=O)O)[nH]c3ccccc23)cc1

Source: PubChem BioAssay AID2279 (Southern Research Specialized Biocontainment Screening …, 2010)
